A selection: hits, their analogues and other compounds. The true share with any hit is near 1.6%.
KCNQ2 pot = potentiators of rat KCNQ2 potassium channel | 0.54% of 310,000 active | CHO-K1 KCNQ2, FluxOR thallium flux fluorescence; stronger effect = higher value | O88943 | B-score at 10 µM;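 active = fluorescence ratio B-score at least 3 SD of library B-scores, with initial fluorescence B-score within 3 of them, cut at about 5.3 in these data; same plate scores as AID 2156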;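 note: B-score of peak minus minimum over baseline fluorescence ratio after K+ and Tl+ stimulus; positive B-score means potentiation of KCNQ2 with more thallium influx and brighter signal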
Target sequence (O88943 whole entry, looked up): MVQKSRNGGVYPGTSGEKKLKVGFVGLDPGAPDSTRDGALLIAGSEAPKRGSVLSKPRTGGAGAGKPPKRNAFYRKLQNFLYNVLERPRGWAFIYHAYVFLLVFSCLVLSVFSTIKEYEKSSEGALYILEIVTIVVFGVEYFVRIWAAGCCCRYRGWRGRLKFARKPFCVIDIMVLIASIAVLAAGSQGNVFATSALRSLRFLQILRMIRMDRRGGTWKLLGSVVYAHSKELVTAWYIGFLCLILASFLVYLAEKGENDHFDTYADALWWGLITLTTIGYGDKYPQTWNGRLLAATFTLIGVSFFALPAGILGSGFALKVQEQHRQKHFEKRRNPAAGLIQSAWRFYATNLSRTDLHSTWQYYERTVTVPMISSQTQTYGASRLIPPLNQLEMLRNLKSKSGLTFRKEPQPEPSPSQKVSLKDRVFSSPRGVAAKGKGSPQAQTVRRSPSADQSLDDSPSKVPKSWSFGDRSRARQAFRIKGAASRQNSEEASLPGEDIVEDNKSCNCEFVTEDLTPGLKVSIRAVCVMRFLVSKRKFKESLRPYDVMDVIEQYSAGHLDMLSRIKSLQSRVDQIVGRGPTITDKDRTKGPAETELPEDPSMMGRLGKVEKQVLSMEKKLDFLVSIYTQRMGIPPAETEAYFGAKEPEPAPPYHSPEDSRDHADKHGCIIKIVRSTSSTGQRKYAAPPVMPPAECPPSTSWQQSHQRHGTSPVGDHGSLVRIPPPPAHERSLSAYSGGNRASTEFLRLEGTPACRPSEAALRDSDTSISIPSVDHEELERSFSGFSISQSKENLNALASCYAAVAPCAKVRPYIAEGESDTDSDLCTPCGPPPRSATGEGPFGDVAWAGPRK
KCNQ2 block = KCNQ2 (rat) channel inhibition | O88943 | 1.1% of 310,000 active | AID 2156 | B-score at 10 µM | CHO-K1 KCNQ2, FluxOR thallium flux, 20 min; stronger effect = lower value;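 active = fluorescence ratio B-score at most minus 3 library SDs, with starting brightness B-score within 2 library SDs, cut at about -5.5 in these data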
Large screens that a line does not name were inactive.

Cc1ccc(Cl)cc1N1CCN(S(=O)(=O)c2c(C)[nH]c(C)c2C(=O)N2CCCCC2)CC1	KCNQ2 block -7.2
Cn1nc(-c2ccc(N3CCCCC3)c(NC(=O)c3ccco3)c2)c2ccccc2c1=O	KCNQ2 block -5.6
COc1ccccc1NS(=O)(=O)c1cc(C(=O)NCC(C)(C)N2CCOCC2)ccc1C	KCNQ2 pot 6.67
Cc1cc(C)c(S(=O)(=O)N2CCC(C(=O)NCc3ccncc3)CC2)c(C)c1	none
COc1ccc(C(CNC(=O)c2ccc(S(=O)(=O)N3CCCC3)cc2)N2CCOCC2)cc1 (configuration not stated)	none (no result: KCNQ2 pot)
CCOC(=O)C1CCN(C(=O)CNC(=O)c2nn(-c3ccc(OC)cc3)c(=O)c3ccccc23)CC1	none
C=CCOC(=O)C1=C(C)NC(SCC(=O)OCC)=C(C#N)C1c1ccc(O)c(OC)c1 (configuration not stated)	KCNQ2 block -8.1
COc1ccc(-c2cc(C(=O)NCC3CCCO3)c3ccccc3n2)cc1 (configuration not stated)	none
CCc1ccc(C2C(C#N)=C(N)OC3=C2C(=O)CCC3)s1 (configuration not stated)	none
Cc1onc(-c2ccccc2)c1C(=O)N1CCN(c2ncccc2C(F)(F)F)CC1	none (no result: KCNQ2 pot)
CC(Oc1ccccc1F)C(=O)NNC(=O)c1cc2ccccc2o1 (configuration not stated)	none (no result: KCNQ2 pot)
Clc1ccccc1N1CCN(Cc2c[nH]c3ccccc23)CC1	none (no result: KCNQ2 pot)
O=C(OC1CCCCC1=O)c1ccc(F)c(S(=O)(=O)N2CCOCC2)c1 (configuration not stated)	none
c1ccc(CCn2c3ccccc3c3nnc(SCc4ccc5nonc5c4)nc32)cc1	KCNQ2 block -6.2
C[C@]1(C(=O)NCc2cc(F)cc(C(F)(F)F)c2)C=C[C@@H](Cc2ccccc2)N1C(=O)c1ccccc1	KCNQ2 block -7.17
c1ccc2[nH]c3cc4ncnc4cc3nc2c1	none (no result: KCNQ2 pot)
CC(C)(C)NC(=O)C(=O)NNC(=O)COc1ccc(Br)cc1	KCNQ2 pot 6.2
CN1/C(=C\C(=O)c2cccnc2)C(C)(C)c2ccccc21	none (no result: KCNQ2 pot)
O=C(O)COc1ccc(C(NC(=O)c2c(F)cccc2F)NC(=O)c2c(F)cccc2F)cc1	none (no result: KCNQ2 pot)
Cc1cc(NC(=O)Cc2ccccc2[N+](=O)[O-])no1	none (no result: KCNQ2 pot)
CCOC(=O)C1(CCOc2ccccc2)CCN(Cc2ccc(O)cc2)CC1	none
CCOc1ccc(-c2cc(C(=O)N/N=C(\C)c3cccnc3)c3ccccc3n2)c(OCC)c1	none
C=CCn1c(SCc2ccccc2)nc2scc(-c3ccc(C)o3)c2c1=O	none
COc1ccc2[nH]c(C(=O)O)c(CCNC(=O)/C=C/c3ccc(O)c(OC)c3)c2c1	none
Cc1cccc(/C(N)=N/OC(=O)c2cccc3ccccc23)c1	KCNQ2 block -5.7
COc1ccccc1NC(=O)C(C)OC(=O)C1CC(=O)N(c2ccc3c(c2)OCCO3)C1 (configuration not stated)	none (no result: KCNQ2 pot)
CCOc1ccc(Cc2c(Cl)nc(SC)nc2N(C)C)cc1	KCNQ2 block -7.2
CCOC(=O)NN1C(=O)c2ccccc2NC1c1ccc(OC)c(OC)c1 (configuration not stated)	none
COc1ccc(CCNS(=O)(=O)c2cc(C(=O)O)c(Cl)cc2Cl)cc1	none
CSc1nc(Cl)c(Cc2ccc(OC(C)C)cc2)c(N(C)C)n1	KCNQ2 block -6
CCCCS(=O)CC(COc1ccc(Cl)cc1)OC(=O)c1ccccc1 (configuration not stated)	KCNQ2 block -5.8
CCOc1ccc(N(C(=O)CNS(=O)(=O)c2ccccc2)C(CC)C(=O)NCc2ccco2)cc1 (configuration not stated)	none
CCOC(=O)c1oc2ccccc2c1NC(=O)c1ccc(Cl)s1	KCNQ2 block -7.56
COc1cc(/C=C/c2ccc3cccc(OC)c3n2)c(OC(C)=O)c([N+](=O)[O-])c1	KCNQ2 block -5.6
Cc1nc2ccccc2n1S(=O)(=O)c1ccc(S(=O)(=O)N2CCCCCC2)cc1	none (no result: KCNQ2 pot)
O=C1C(Cl)=C(NS(=O)(=O)c2ccc([N+](=O)[O-])cc2)C(=O)c2ccccc21	KCNQ2 block -5.96
CCC(=O)Nc1cc(-c2nn(C)c(=O)c3ccccc23)ccc1N1CCOCC1	none (no result: KCNQ2 pot)
c1ccc(SCCN2CCN(c3ccccc3)CC2)cc1	none (no result: KCNQ2 pot)
O=c1c2c(nc(NCCO)n1CC1CCCCC1)-c1ccccc1CC21CCCC1	KCNQ2 block -8.78
O=c1cc(CSc2ccc(Cl)cc2)nc(-c2ccccn2)[nH]1	none (no result: KCNQ2 pot)
Cc1cccc(N2CCN(C(=O)c3cc4c(=O)n(C)c5ccccc5c4n3C)CC2C)c1 (configuration not stated)	KCNQ2 block -6.1
CC(C)(C)C(=O)COC(=O)c1cc(-c2cccnc2)nc2ccccc12	none (no result: KCNQ2 pot)
CCOC(=O)c1c(N)sc(N)c1C(=O)OCC	KCNQ2 pot 9.7
O=C(CN(Cc1ccco1)S(=O)(=O)c1cccs1)Nc1ccccc1C(F)(F)F	KCNQ2 block -7
COc1ccccc1OC(C)C(=O)N1CCN(Cc2ccc3c(c2)OCO3)CC1 (configuration not stated)	none (no result: KCNQ2 pot)
O=C(Nc1ccc(N2CCOCC2)cc1)c1cccc(S(=O)(=O)N2CCC(Cc3ccccc3)CC2)c1	none
NC(=O)c1cnn2c(-c3ccc(Cl)cc3Cl)ccnc12	none (no result: KCNQ2 pot)
COc1ccccc1NC(=O)CN1CCN(c2ccccc2F)CC1	KCNQ2 block -5.8
Cc1csc(Nc2nc(N)c(C(=O)Nc3cc(Cl)ccc3F)o2)n1	none (no result: KCNQ2 pot)
O=Cc1coc2c(ccc3ccccc32)c1=O	none (no result: KCNQ2 pot)
Cc1ccc(NC(=O)c2c3c(nc4ccccc24)CCC3)cc1	none (no result: KCNQ2 pot)
CC1(c2nnc(Cc3ccccc3)o2)CC(c2ccc([N+](=O)[O-])cc2)=NO1 (configuration not stated)	none (no result: KCNQ2 pot)
Cc1ccc(S(=O)(=O)NC2c3cccc4cccc(c34)C2Sc2nc(C)cc(C)n2)cc1 (configuration not stated)	KCNQ2 block -6.4
CCN1CCN(CCCNC(=O)CCC(=O)N2CC(C)Oc3ccc(C)cc32)CC1 (configuration not stated)	none (no result: KCNQ2 pot)
O=C(c1ccc(Cl)c(S(=O)(=O)NCc2ccccc2)c1)N1CCN(c2ccccn2)CC1	KCNQ2 block -5.77
O=C(Nc1ccnn1C1CCN(C(=O)c2cccc(C(F)(F)F)c2)CC1)C1CC1	none
CCc1ccc(NC(=O)CSCc2nc(N)nc(Nc3ccccc3CC)n2)cc1	KCNQ2 pot 15.5
O=C(c1ccc(C(F)(F)F)cc1)C1CCCN(C(=O)CN2CCCC2=O)C1 (configuration not stated)	none
CCN(CC)CC#CCOC(c1ccccc1)c1ccccc1	none (no result: KCNQ2 pot)
N/C(CC1CC1(Cl)Cl)=N\OC(=O)c1ccccc1 (configuration not stated)	KCNQ2 block -8.6
COc1cccc(OCc2ccc(C(=O)NCC3CCCO3)cc2)c1 (configuration not stated)	none (no result: KCNQ2 pot)
CC(C)c1ccc(NC(=O)CSc2n[nH]c(=O)n2-c2cccnc2)cc1	none
Cc1ccc(C(=O)O/N=C(\N)c2nonc2N)cc1	none
CN(C)C(=O)c1c2c(nc3ccccc13)CCCC2	none
O=C(O)C1CCCCC1C(=O)Nc1ccc(S(=O)(=O)N2CCCCC2)cc1 (configuration not stated)	none
Cc1ccc2cc(C(c3nnnn3C3CCCC3)N3CCN(c4ccc(F)cc4)CC3)c(=O)[nH]c2c1 (configuration not stated)	none (no result: KCNQ2 pot)
COc1ccc(C(=O)N(CCc2ccccc2)Cc2ccccc2)cc1S(=O)(=O)N1CCOCC1	none (no result: KCNQ2 pot)
COc1ccc(Cc2c(Cl)ncnc2Cl)cc1	none (no result: KCNQ2 pot)
CCc1ccc(C(=O)c2ccccc2C(=O)O)s1	none (no result: KCNQ2 pot)
